Data on 40 sequences can be found in the OligoGym collection.
Note: reference of the scale not given here.

For one experiment, the target named is KIR2DL5B. Nature of the experiment: pooled miR-30 sensor sort-seq; sequence = guide strand. The conditions noted are these: shRNA.
Consider TTGAAGAGTTTCCTGTGACAGA, for which the sensor-assay potency score (higher = more potent) was -0.517. In turn, ACAAGCAGTGGGTCACTCGGGT yielded a sensor-assay potency score (higher = more potent) of -0.672. With TATCTGTTGGAGGTGCCTTGGG, the sensor-assay potency score (higher = more potent) was -0.788.

For the sequence TTGTACAGACTGAAGATGGTAA, the sensor-assay potency score (higher = more potent) was -0.188.

The target of another experiment is KLC3. The description is as above. The conditions noted are these: shRNA.
On to TCTTTGTACAGCTCTTCCGCTT, for which the sensor-assay potency score (higher = more potent) is -0.542. For TTGGAGAGTGAGCTGCTGCGGC, the sensor-assay potency score (higher = more potent) is -0.586. Take TTGTACAGCTCTTCCGCTTGTT: the sensor-assay potency score (higher = more potent) turned out to be 0.24.

The sequence TTCTTTGTACTTGTTCTGGTCC showed a sensor-assay potency score (higher = more potent) of -0.164. As to TTCTTTGTACAGCTCTTCCGCT, the sensor-assay potency score (higher = more potent) was -0.475. TTTGTACTTGTTCTGGTCCCGG displayed a sensor-assay potency score (higher = more potent) of -0.559.

With ATCTTGGAGAGTGAGCTGCTGC, the sensor-assay potency score (higher = more potent) is -1.26.

Consider TTTCTTTGTACAGCTCTTCCGC, for which the sensor-assay potency score (higher = more potent) was -0.28. TTGATACTTGTTCTGTTTCAGG yielded a sensor-assay potency score (higher = more potent) of -0.751. The same measure, in the same setting: the result for TTCTGTTTCAGGTAGGCTGAGG reads -0.432; that for TTGTACTTGTTCTGGTCCCGGT, -0.388; that for TTGAGTGACATGGCTCTCTTCA, -0.297.

The target of a further experiment is KLF14. The description is as above. The conditions noted are these: shRNA.
In turn, TACTCGATCATATCTGGATGAT yielded a sensor-assay potency score (higher = more potent) of -0.368. TATCTGGATGATAGGTTGGGTG displayed a sensor-assay potency score (higher = more potent) of -1.33. In turn, TAAACTTCTTGTCGCAGTCGAG displayed a sensor-assay potency score (higher = more potent) of -0.734. As to TTGAGGTGCGACGACTTGTAAT, the sensor-assay potency score (higher = more potent) is -1.63.

The sequence TTCTTGTCGCAGTCGAGCCAGT returned a sensor-assay potency score (higher = more potent) of -1.02. As to TTGGTCAGGTGGTCGCTCCGGG, the sensor-assay potency score (higher = more potent) is -0.324. In turn, TCGCAGTCGAGCCAGTCGCAGG registered a sensor-assay potency score (higher = more potent) of -1.84. On the same count and under the same terms, the result for TAGGCTTTGGTGCAGCCCGGGA reads -1.12. As for AAACTTCTTGTCGCAGTCGAGC, the sensor-assay potency score (higher = more potent) was -1.65. ATATCTGGATGATAGGTTGGGT displayed a sensor-assay potency score (higher = more potent) of -0.162. The sequence ATAGGCTTTGGTGCAGCCCGGG returned a sensor-assay potency score (higher = more potent) of -0.764.

Turning to TTGTAATAGGCTTTGGTGCAGC, the sensor-assay potency score (higher = more potent) is -0.333.

Another experiment has as its target KLF15. Described as above. Conditions: shRNA.
In the case of TAAACCTGTCAAAACAAGCTAG, the sensor-assay potency score (higher = more potent) was -0.421. The sequence TAACATTGCCATGTCCCTCTGG showed a sensor-assay potency score (higher = more potent) of 0.313. As to TTTGGTGTACATCTTGCTGCAG, the sensor-assay potency score (higher = more potent) was determined as 0.126. Sequence TTAAATTTCAAATTTACACAAA gave a sensor-assay potency score (higher = more potent) of -0.919. Regarding TATCTAGTTCTCTCACACCCAG, the sensor-assay potency score (higher = more potent) is -0.809. As for TAGCACTAAAGTTCTGGCCTTG, the sensor-assay potency score (higher = more potent) was -0.309. TCTCGCACACAGGACACTGGTA had a sensor-assay potency score (higher = more potent) of -0.647. Take TGGATCTGCAGCAACACTGGGA: the sensor-assay potency score (higher = more potent) was -0.384.

Consider TATATTTTTATGAAGGACCAAA, for which the sensor-assay potency score (higher = more potent) is -0.999. As to TATTTTATGTGGATGGACCTAT, the sensor-assay potency score (higher = more potent) turned out to be 0.313. The same measure, in the same setting: the result for AAACTCTTCAATCTCCTCCAGG reads -0.475.

Regarding TTGGTGTACATCTTGCTGCAGC, the sensor-assay potency score (higher = more potent) was -0.584.
